GLP1R ag – qHTS of GLP-1 Receptor Agonists; Glucagon-like peptide 1 receptor (Homo sapiens), P43220; HEK293 GLP-1R CRE-luciferase, luminescence, 4-6 h; cells express a hypersensitive GLP-1R form; Potency, µM (series often up to 45.6 µM), actives largely listed as activators; actives 0.007% (n = 380,000); AID 624172, 2012
TRHR agonist – qHTS for Small Molecule Agonists and Allosteric Enhancers of Human TRH Receptor: Primary Screen for Agonists; Thyrotropin-releasing hormone receptor (Homo sapiens), P34981; TRHR cells, calcium flux fluo-8, FDSS agonist mode; activation, % at 2 µM; actives 0.18% (n = 360,000); AID 493084, 2011; in the data active = activation above about 30%
Target sequence (P34981 whole entry, looked up): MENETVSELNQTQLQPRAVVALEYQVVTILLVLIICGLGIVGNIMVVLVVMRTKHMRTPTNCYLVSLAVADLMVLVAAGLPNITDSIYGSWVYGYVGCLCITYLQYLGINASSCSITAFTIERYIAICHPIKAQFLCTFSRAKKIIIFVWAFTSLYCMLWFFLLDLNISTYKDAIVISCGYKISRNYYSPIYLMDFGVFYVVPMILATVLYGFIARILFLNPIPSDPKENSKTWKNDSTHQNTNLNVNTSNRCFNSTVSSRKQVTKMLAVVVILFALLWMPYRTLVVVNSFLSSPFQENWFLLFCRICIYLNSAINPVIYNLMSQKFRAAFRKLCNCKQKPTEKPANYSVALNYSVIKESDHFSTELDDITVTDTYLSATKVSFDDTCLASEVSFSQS
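Agonist-mode FDSS calcium read (Ex 480/Em 530, 1 s cycles) in 1536-well TRHR cells with fluo-8 dye, after 10-cycle baseline and 23 nL compound addition; TRH at EC20 (10 nM final) added afterwards for the enhancer phase.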
TRHR enhancer – qHTS for Small Molecule Agonists and Allosteric Enhancers of Human TRH Receptor: Primary Screen for Enhancers | Thyrotropin-releasing hormone receptor (Homo sapiens), P34981 | enhancement, % at 2 µM | TRHR cells, fluo-8 calcium fluorescence, EC20 TRH enhancement | actives 0.66% (n = 360,000); in the data active = enhancement above about 30%
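TRHR-expressing cells loaded with fluo-8 calcium dye were read kinetically (ex 480/em 530) during compound addition, then stimulated with an EC20 of TRH (10 nM final). Enhancement of the Gq-mediated intracellular calcium response was scored.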
PTHR1 ag – qHTS for PTHR1 Agonists: Primary Screen; actives 0.075% (n = 410,000); HEK293 GP2 PTHR1 cells, GloSensor cAMP luminescence, 1 h; Potency, µM (doses to about 115 µM), actives largely listed as activators; Parathyroid hormone/parathyroid hormone-related peptide receptor (Homo sapiens), Q03431; also: nearly all actives have a fitted effect of over 55% in size
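HEK-293-derived GP2 cells expressing PTHR1 and a GloSensor cAMP reporter, 3,000/well, plated overnight, given luciferin plus IBMX (each 0.5 mM as added) for 1 h at 37 °C, then compound for 1 h at 37 °C. Luminescence was read after 15 min at room temperature.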
GLP-1R inv ag – qHTS of GLP-1 Receptor Inverse Agonists (Inhibition Mode). actives 1.6% (n = 410,000). HEK293 GLP-1R CRE-luciferase, luminescence, 24 h; GLP-1R form is constitutively active. AID 624417, 2012. Potency, µM (doses to about 38.3 µM), hits mostly inhibitors. Glucagon-like peptide 1 receptor (Homo sapiens), P43220; also: nearly all actives have a fitted effect of over 55% in size
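Using stably transfected HEK293 (constitutively active GLP-1R, cAMP-luciferase reporter), compounds were incubated 24 hr and luciferase measured by luminescence.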
HEK293 tox – qHTS of GLP-1 Receptor Inverse Agonists: Cytotox Screen | actives 0.13% (n = 410,000) | HEK293 cAMP-luciferase reporter cells, luminescence, 24 h | AID 624418, 2012 | Potency, µM (titrated, usually from 38.3 µM), actives largely listed as inhibitors;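 also: loss of luciferase light is scored as toxicity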
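MLSMR compounds, 24 hr on cells at 37 deg C/5% CO2; luminescence after luciferase reagent (12 min RT). Inhibition counted as the undesired cytotoxic outcome.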
Large screens that a line does not name were inactive. Compounds with a hit are over-represented: about 2.4% of the library has one in this group of screens. Unless noted, calls follow the shape of the dose curve; as a rule, active = well fitted curve in the direction sought with a large enough effect; inconclusive = small, poorly fitted or top-dose-only effect, or another doubt; inactive = no such curve, though single readings can be large; an effect the other way counts as inactive or inconclusive.

Cc1nc2c3ccccc3nc(NNC(=O)CCC(=O)NCCC(C)C)n2n1	none
Cc1cc(=O)n2c(nc3ccccc32)[nH]1	PTHR1 ag 32µM
Cc1cc(NC(=O)CC(CN(C)S(=O)(=O)c2ccccc2)c2ccccc2)no1 (configuration not stated)	GLP-1R inv ag 10µM
O=C1/C(=C\c2ccc(Cl)c(Cl)c2)CN(C(=O)CCN2CCOCC2)C/C1=C/c1ccc(Cl)c(Cl)c1	GLP-1R inv ag inconclusive, HEK293 tox 2.82µM (no result: TRHR agonist, TRHR enhancer)
COc1ccccc1OCc1ccc(C(=O)c2ccccc2)cc1	GLP-1R inv ag inconclusive
Cc1ccc(C(=O)Nc2ccc3c(c2)CCC3)cc1	TRHR enhancer 35.1, GLP-1R inv ag inconclusive
Cc1ccc(Cl)cc1NC(=O)c1nnn(Cc2ccccc2)c1N	TRHR enhancer 31.4 (no result: GLP1R ag)
CCN1CCN(C(c2cccs2)C(C)NS(=O)(=O)c2ccc(Br)cc2)CC1 (configuration not stated)	GLP-1R inv ag 11µM, HEK293 tox inconclusive
Nc1nc(N)c2cc(Sc3ccc4ccccc4c3)ccc2n1	GLP-1R inv ag 10µM, HEK293 tox inconclusive
COc1cccc(OC)c1C(=O)NC(C)C12CC3CC(CC(C3)C1)C2 (configuration not stated)	GLP-1R inv ag 8.9µM
CC(CNC(=O)c1ccc2c(c1)nc1n2CCOC1)c1ccccc1 (configuration not stated)	none (no result: GLP1R ag)
COc1ccccc1NC(=O)Cc1csc(NC(=S)Nc2ccc(C)cc2)n1	HEK293 tox 3.16µM
CC(=O)c1ccc([N+](=O)[O-])c(CS(=O)(=O)c2ccccc2)c1	none
C=CCOC(=O)C1=C[C@@H](c2ccc(C(F)(F)F)cc2)[C@H](CCCO)[C@@H](OCC)O1	GLP-1R inv ag 6.3µM
CCOC(=O)c1cc(C)sc1NC(=O)c1ccc(Cl)s1	none
CC(C)(C)C(=O)Cn1ncc(Cl)c(Cl)c1=O	TRHR enhancer 32, GLP-1R inv ag inconclusive, HEK293 tox inconclusive
CCCn1nc(C(=O)Nc2ccc3nc(N4CCOCC4)sc3c2)ccc1=O	none
COc1cc(/C=C/C(=O)/C=C(O)/C=C/c2ccc(O)c(OC)c2)ccc1O	TRHR agonist 58
Cc1c(CNC2CCCCCC2)c(C(=O)O)c(C)n1Cc1ccc(F)cc1Cl	none (no result: GLP1R ag)
Cc1ccccc1CN(c1ccc(C(=O)NCc2cccnc2)cc1)S(C)(=O)=O	none
Cc1cccc(C(=O)NNC(=O)c2c(-c3ccccc3Cl)noc2C)c1O	TRHR enhancer 30.8
N#Cc1c(-c2ccccc2)c(-c2ccccc2)nn(CC(=O)NNC(=O)Nc2ccc(Cl)cc2)c1=O	GLP-1R inv ag 10µM
Cc1[nH]c2c(C)cccc2c1CCNC(=O)c1cc2ccccc2oc1=O	none
COC(=O)c1cc(NC(=O)CCc2c(C)nc3cc(-c4ccccc4)nn3c2C)cc(C(=O)OC)c1	TRHR enhancer 40.2
COc1ccc(-c2cc3nc(C)cc(-c4ccc(OC)cc4)n3n2)cc1	none
CCOCCCNC(=O)c1ccc(-n2c(-c3ccccc3)cc3c2CCCCC3)cc1	none (no result: GLP1R ag)
S=C(Nc1ccc(Oc2ccccc2)cc1)NC1CCCCCC1	GLP-1R inv ag 10µM, HEK293 tox inconclusive
CCO[C@H]1OC(C(=O)Nc2ccccc2)=C[C@@H](c2ccc(Br)cc2)[C@@H]1CCCO	GLP-1R inv ag inconclusive
COc1cc(NC(=O)c2ccccn2)cc(OC)c1OC	TRHR enhancer 30
O=C(CSc1nnc(Cc2cccs2)n1C1CCCCC1)N1CCCc2ccccc21	GLP-1R inv ag 3.55µM, HEK293 tox inconclusive
CCn1c(SCC(=O)N2CCN(c3ccccc3)CC2)nnc1-c1c[nH]c2ccccc12	GLP-1R inv ag 4µM
CCN1C(=O)[C@H]2[C@@H](c3ccc(-c4cccc(Cl)c4)cc3)N[C@@](Cc3ccccc3)(C(=O)OC)[C@H]2C1=O	GLP-1R inv ag 7.94µM
CC1CCC(NC(=O)Cn2c3c(c(-c4ccccc4Cl)cc2=O)CCC3)CC1 (configuration not stated)	GLP-1R inv ag inconclusive
CCN1CCN(C(=O)CN(Cc2ccccc2)S(C)(=O)=O)CC1	none
CCOc1ccc(/C(O)=C2/C(=O)C(=O)N(c3ncccn3)C2c2ccc(C)cc2)cc1 (configuration not stated)	none
CC(C)(C)c1csc(NC(=O)c2ccc(Cl)s2)n1	GLP-1R inv ag 2.82µM
CCN(CC)c1ccc2cc(-c3nc(-c4cc(OC)c(OC)c(OC)c4)no3)c(=O)oc2c1	TRHR agonist 122 (no result: GLP1R ag)
COc1cccc(-c2nnc(-c3cc4cc(Cl)ccc4oc3=O)o2)c1	none (no result: GLP1R ag)
Cc1ccc(CNC(=O)c2nc(S(=O)(=O)Cc3ccc(C)cc3)ncc2Cl)cc1	none (no result: GLP1R ag)
COc1ccc(C2C(C(N)=O)=C(C)Nc3nc(-c4ccccc4OC)nn32)cc1OC (configuration not stated)	none
COc1ccc(OC)c(CNc2ccc3c(c2)CCC3)c1	TRHR enhancer 35
Cc1cc(C)c(-n2nnnc2SCC(=O)c2cccs2)c(C)c1	GLP-1R inv ag 12.6µM
CC(C)N(Cc1nc(-c2ccccc2)no1)C(=O)Cc1ccccc1	GLP-1R inv ag inconclusive
CC(C)CC(NS(=O)(=O)c1ccccc1)C(=O)O (configuration not stated)	none
COc1ccccc1N1CCN(/N=C/c2ccc([N+](=O)[O-])cc2)CC1	none
N#CCCN(C(=O)COC(=O)C1=COCCO1)c1ccc(F)cc1	none
COC(=O)c1ccc(S(=O)(=O)NCc2cccc(OC)c2)n1C	none
CC(C(=O)OCC(=O)c1c(N)n(C)c(=O)n(C)c1=O)N1C(=O)c2ccccc2C1=O (configuration not stated)	none
Cc1ccc(/C=C/C2=NN(C)C(=O)CC2)cc1	TRHR enhancer 30
Cc1ccccc1-n1nnnc1-c1ccccc1	none
CCn1nc(C)c(Br)c1-c1nc(CS(=O)(=O)c2ccsc2)no1	TRHR enhancer 37.1
CCCCC(O)(c1ccc(F)cc1)C(CN1CCOCC1)c1ccc(Cl)cc1 (configuration not stated)	GLP-1R inv ag 2.8µM
N#CC(C#N)=C(N)CSc1cccc[n+]1[O-]	TRHR enhancer 35, GLP-1R inv ag inconclusive, HEK293 tox 4.5µM
COc1ccccc1CNS(=O)(=O)c1ccc(N2CCCCS2(=O)=O)cc1	none (no result: GLP1R ag)
CN(C)S(=O)(=O)c1cccc(N=C2SCCN2Cc2ccccc2)c1	GLP-1R inv ag 11µM

Assay outcomes: PubChem, National Center for Advancing Translational Sciences (NCATS)
